# Measurements reported in the supplement of paper PMC10338343.
# ± gives the standard deviation.
# Legend:
# [1] = tested on: MILI (PIWIL2) piRISC loaded with L1MC piRNA (26 nt); experiment: pre-steady-state target cleavage rate (min^-1); guide: L1MC piRNA 5'p-UAACUAAAUACUAUGCAAGCUGUAGG; higher = faster piRNA-guided slicing of the target
# Method in brief: (§1)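 The pre-steady-state cleavage rate was obtained by Cleave-'n-Seq with a burst-and-steady-state fit. A transcribed, DNA-blocked target RNA library (0.1 nM) was mixed with 1 nM active affinity-purified piRISC carrying one synthetic guide, with or without 500 nM GTSF1 partner protein, in HEPES–potassium acetate buffer at 33 °C for 0–8 or 0–960 min. Uncleaved targets were sequenced and normalised to depth and to weakly complementary targets, with three trials pooled and k3 capped at 0.0001 min^-1.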
# [2] = tested on: EfPiwi piRISC loaded with L1MC piRNA (26 nt); experiment: pre-steady-state target cleavage rate (min^-1); auxiliary factor: 500 nM Ephydatia muelleri Gtsf1; guide: L1MC piRNA 5'p-UAACUAAAUACUAUGCAAGCUGUAGG; MIWI and MILI are mouse PIWI proteins and EfPiwi is from a freshwater sponge; tags in brackets are library labels; higher = faster piRNA-guided slicing of the target
# Method in brief: as §1
# [3] = auxiliary factor: 500 nM mouse GTSF1
# [4] = auxiliary factor: none (no GTSF1)
Sequence,"pre-steady-state target cleavage rate [1, 3]","pre-steady-state target cleavage rate [1, 4]",pre-steady-state target cleavage rate [2]
UCCUCCUACCGCUUGCAUAGUAUUUAGUUA,0.305 ± 0.015,0.0125 ± 0.003,0.0865 ± 0.023
UCCUGGAACAGCUAGCAUAGUAAUUAGUUA,0.155 ± 0.018,0.00801 ± 0.0026,0.0062 ± 0.0028
UCCUCCAACAGCUUGCAUAGUAUUUAGAUA,0.192 ± 0.034,0.00442 ± 0.0025,0.0051 ± 0.0023
UCCUGGAUGAGCUUGCAUCGUAUUUAGUUA,0.0594 ± 0.0092,0.00554 ± 0.0025,0.00975 ± 0.0029
UCCUGGAACAGCUUGACAUAGUAUUUAGUUA,0.213 ± 0.016,0.00586 ± 0.0022,0.013 ± 0.004
UCCUGCAACAGCUUGCAUUGUAUUUAGUUA,0.262 ± 0.018,0.0076 ± 0.0027,0.0331 ± 0.0081
UCCUGCAACAGCUUGCUUAGUAUUUAGUUA,0.293 ± 0.016,0.00661 ± 0.0026,0.0143 ± 0.0036
UCCUGGUACAGCUUGCAUAGUAUUUUGUUA,0.118 ± 0.024,0.00398 ± 0.0037,0.00618 ± 0.003
UCCUGGUACAGCUUGAAUAGUAUUUAGUUA,0.302 ± 0.055,0.00915 ± 0.0046,0.0053 ± 0.0028
UCCUCCUACAGCUUGGUUAGUAUUUAGUAA,0.204 ± 0.022,0.00554 ± 0.0017,0.00533 ± 0.0032
UCCUGGAAGAGCUUGCAAAGUAUUUAGUUA,0.075 ± 0.012,0.00782 ± 0.0029,0.018 ± 0.005
UCCUCCUACAGCUUUCAUAGUAUUUAGUUA,0.213 ± 0.017,0.00664 ± 0.002,0.00691 ± 0.0022
UCCUGGAACGAGCUUGCAUAGUAUUUAGUUA,0.239 ± 0.024,0.00792 ± 0.0025,0.00926 ± 0.0022
UCCUGGAACAUCUUGCAUAGUAUUUAGUUA,0.244 ± 0.013,0.0108 ± 0.0028,0.0653 ± 0.016
UCCUGGAUGUCCUUGCAUAGUGUUUAGUUA,0.0572 ± 0.012,0.00445 ± 0.0025,0.00951 ± 0.0035
UCCUCCUACUGCUAGCAUAGUAUUUAGUUA,0.232 ± 0.015,0.006 ± 0.0021,0.0131 ± 0.004
UCCUGCUACAAGCUUGCAUAGUAUUUAGUUA,0.157 ± 0.015,0.00805 ± 0.002,0.00475 ± 0.0013
UCCUGCUACUGGUUGCAUAGUAUUUAGUUA,0.251 ± 0.018,0.0113 ± 0.0029,0.0113 ± 0.0035
UCCUGGAUGUCGGUGCAUAGUAUUUAGUUA,0.0897 ± 0.011,0.00862 ± 0.0023,0.00511 ± 0.0033
UCCUGGUACAGCAUGCAUAGUAUAUAGUUA,0.241 ± 0.038,0.00583 ± 0.0028,0.00569 ± 0.0031
UCCUGGUUCUGCUUGCAUAGUAUUUAGUUA,0.186 ± 0.024,0.00814 ± 0.0033,0.0355 ± 0.011
UCCUCCUACAGCUUCGAUAGUAUUUAGUUA,0.26 ± 0.017,0.00534 ± 0.0022,0.0137 ± 0.0042
UCCUGCUACAGCUUGCUAAGUAUUUAGUUA,0.176 ± 0.018,0.00399 ± 0.0022,0.00353 ± 0.0029
UCCUGGAUGAGCUUGCAUAGUCUUUAGUUA,0.0764 ± 0.012,0.00627 ± 0.0022,0.0107 ± 0.0033
UCCUGGAACAGCAUGCAUAGUAUUUAGUUA,0.256 ± 0.02,0.00812 ± 0.0028,0.0466 ± 0.011
